We go through 93 molecules from PubChem BioAssay AID2073 (Sanford-Burnham Center for Chemical Genomics, 2009).

Hit rate of the full screen: of about 290,000 compounds, about 570 (0.2%) were called active. Another 1% or so got no clear call; they are omitted. Rule as the data show it: active = inhibition mostly above about 51% (no sharp cut-off); inconclusive = no clear call, values can overlap the other calls; inactive = mostly below about 53%. Many of the other results were omitted from the sample, so actives are more common in it than they were.

As a reminder, the inhibition is the change of the read-out against control, counted positive when it falls.

This assay deals with Voltage-dependent N-type calcium channel subunit alpha-1B (Homo sapiens) (UniProt Q00975). The experiment in a line: inhibitors of Mint1-CaV2.2 protein interaction, biochemical, HTRF (AID 2073). The following applies: at 20 µM, stronger effect = higher value. For orientation: TR-FRET usually uses a lanthanide donor and a delayed reading to cut background.
Chain of Voltage-dependent N-type calcium channel subunit alpha-1B (Homo sapiens) (Q00975 whole entry, looked up): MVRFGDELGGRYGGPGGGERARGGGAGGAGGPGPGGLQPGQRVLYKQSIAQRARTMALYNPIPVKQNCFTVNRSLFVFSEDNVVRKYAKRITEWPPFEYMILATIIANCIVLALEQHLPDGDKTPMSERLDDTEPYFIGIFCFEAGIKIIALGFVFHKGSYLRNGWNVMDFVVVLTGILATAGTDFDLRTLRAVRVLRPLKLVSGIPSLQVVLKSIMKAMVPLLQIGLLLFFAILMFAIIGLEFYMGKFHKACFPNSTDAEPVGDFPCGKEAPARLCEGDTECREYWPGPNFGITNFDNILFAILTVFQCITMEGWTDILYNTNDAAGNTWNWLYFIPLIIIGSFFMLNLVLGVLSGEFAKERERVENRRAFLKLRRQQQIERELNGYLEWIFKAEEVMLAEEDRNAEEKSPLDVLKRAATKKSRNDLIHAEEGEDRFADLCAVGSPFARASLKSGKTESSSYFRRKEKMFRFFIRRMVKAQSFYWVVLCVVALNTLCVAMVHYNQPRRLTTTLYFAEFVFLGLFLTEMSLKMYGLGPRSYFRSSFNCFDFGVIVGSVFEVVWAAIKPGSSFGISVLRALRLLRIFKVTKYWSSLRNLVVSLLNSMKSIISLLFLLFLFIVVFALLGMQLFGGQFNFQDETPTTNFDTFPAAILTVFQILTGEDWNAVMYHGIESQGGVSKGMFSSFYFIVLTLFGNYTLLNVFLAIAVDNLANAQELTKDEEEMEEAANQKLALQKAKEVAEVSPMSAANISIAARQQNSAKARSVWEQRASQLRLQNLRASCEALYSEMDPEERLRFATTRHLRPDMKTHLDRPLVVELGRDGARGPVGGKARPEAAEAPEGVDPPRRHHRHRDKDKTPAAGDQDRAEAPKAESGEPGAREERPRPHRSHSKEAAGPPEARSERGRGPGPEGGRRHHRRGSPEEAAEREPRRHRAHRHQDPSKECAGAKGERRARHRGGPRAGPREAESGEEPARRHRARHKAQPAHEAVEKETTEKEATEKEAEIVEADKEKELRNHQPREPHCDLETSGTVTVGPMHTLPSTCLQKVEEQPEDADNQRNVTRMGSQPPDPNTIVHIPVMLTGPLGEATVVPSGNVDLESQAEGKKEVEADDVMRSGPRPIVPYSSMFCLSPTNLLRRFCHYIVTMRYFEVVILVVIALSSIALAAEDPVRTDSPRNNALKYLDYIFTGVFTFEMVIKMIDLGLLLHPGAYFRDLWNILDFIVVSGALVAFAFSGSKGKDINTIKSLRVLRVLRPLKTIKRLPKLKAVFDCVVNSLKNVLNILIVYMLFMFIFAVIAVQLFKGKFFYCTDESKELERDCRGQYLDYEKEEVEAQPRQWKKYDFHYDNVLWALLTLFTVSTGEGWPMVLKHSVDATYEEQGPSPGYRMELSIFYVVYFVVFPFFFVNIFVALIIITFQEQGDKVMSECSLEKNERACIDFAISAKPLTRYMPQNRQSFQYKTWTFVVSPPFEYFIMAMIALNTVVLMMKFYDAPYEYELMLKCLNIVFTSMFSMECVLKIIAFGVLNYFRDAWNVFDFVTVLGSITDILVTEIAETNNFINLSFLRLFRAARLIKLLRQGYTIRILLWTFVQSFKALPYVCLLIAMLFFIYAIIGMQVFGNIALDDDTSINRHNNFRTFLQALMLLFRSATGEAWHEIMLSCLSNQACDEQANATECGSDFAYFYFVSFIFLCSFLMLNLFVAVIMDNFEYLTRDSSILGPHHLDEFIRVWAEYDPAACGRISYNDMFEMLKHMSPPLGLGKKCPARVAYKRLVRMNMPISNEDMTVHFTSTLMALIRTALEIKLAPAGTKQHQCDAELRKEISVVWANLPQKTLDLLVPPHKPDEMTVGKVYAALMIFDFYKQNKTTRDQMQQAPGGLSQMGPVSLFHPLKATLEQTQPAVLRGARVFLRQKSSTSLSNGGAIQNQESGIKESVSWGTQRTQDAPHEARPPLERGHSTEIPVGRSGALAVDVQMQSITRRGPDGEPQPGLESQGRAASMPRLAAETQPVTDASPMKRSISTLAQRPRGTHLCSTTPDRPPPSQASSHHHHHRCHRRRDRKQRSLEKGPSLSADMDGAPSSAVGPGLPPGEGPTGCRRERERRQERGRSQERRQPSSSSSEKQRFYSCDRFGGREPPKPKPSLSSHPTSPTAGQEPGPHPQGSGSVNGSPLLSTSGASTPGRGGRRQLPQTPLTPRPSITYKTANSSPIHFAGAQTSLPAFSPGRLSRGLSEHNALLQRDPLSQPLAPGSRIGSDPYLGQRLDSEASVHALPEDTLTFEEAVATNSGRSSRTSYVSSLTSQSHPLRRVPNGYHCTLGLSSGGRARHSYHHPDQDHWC
The mark [1] stands for this setting: measured here: average of repeat tests.

Turning to `COc1ccc(S(=O)(=O)N2c3ccccc3OCC2C(C)(C)C)cc1` (configuration not stated), the inhibition is 50.4% (active).
For `O=C(Nc1ccc(C2=NCCN2)cc1)c1ccc(C(=O)Nc2ccc(C3=NCCN3)cc2)c([N+](=O)[O-])c1`, the inhibition is 30.7% (inactive).
Same read-out and setting: then `CCc1ccc(C(=O)NNc2ccc(Cl)cc2)cc1`, with -10.8% (inactive).
In the case of `O=C(COC(=O)/C=C/c1ccco1)NCc1ccccc1`, the inhibition was 13.7% (inactive).
The same measure, in the same setting: then `O=Cc1cnc(N2CCOCC2)nc1`, with 6.2% (inactive); and `O=C(CSc1nc2ccccc2c(=O)[nH]1)Nc1ccccc1O`, with -8.6% (inactive); and `O=C(CCNC(=O)N1CCn2c1nc1ccccc12)NCc1ccccc1`, with -1.3% (inactive).
As to `COC(=O)C1CCCN1S(=O)(=O)c1ccccc1NC(=O)c1cc(OC)c(OC)c(OC)c1` (configuration not stated), the inhibition is 12.9% (inactive).
Same read-out and setting: under `Cc1cccc2sc(NC(=O)c3cccc(S(=O)(=O)N4CCc5ccccc54)c3)nc12` stands 68.3% (active).
`Cc1cccc(C=Nc2ccc3c4c(cccc24)CC3)c1O`: the inhibition is 7.8% (inactive).
Take `Cc1ccc(-c2cnn(-c3cccc([N+](=O)[O-])c3)c2N)cc1`: the inhibition was 22.4% (inactive).
Still for that read-out and setting: then `CCn1c(=O)cc(OCC(=O)Nc2ccc3c(c2)OCCO3)c2ccccc21`, with 21.8% (inactive); and `Cc1cc(C)cc(Nc2nc(-c3ccc(S(=O)(=O)N4CCCC4)cc3)cs2)c1`, with 67.2% (active).
The same measure, in the same setting: then `N=C1C(c2nc3ccccc3s2)=C(O)CN1NC(=O)c1c[nH]c2ccccc12`, with 53.4% (active); and `O=[N+]([O-])c1ccccc1-c1ccc(/C=N/n2cnnc2)o1`, with -7.6% (inactive).
On the same count and under the same terms, under `O=C(NC1=C(Nc2ccc(Cl)cc2)C(=O)c2ccccc2C1=O)c1ccccc1` stands -10.9% (inactive).
As to `O=C(O)CCNS(=O)(=O)c1ccc(Oc2ccccc2)cc1`, the inhibition was -1.3% (inactive).
On the same count and under the same terms, then `CCCc1[nH]c(=O)c(C#N)c2c1COC(C)(C)C2`, with -5.3% (inactive).
On to `COc1ccc(/C=C(\NC(=O)/C=C/c2ccco2)C(=O)NCCc2nc3ccccc3[nH]2)cc1`, for which the inhibition is 52.5% (active).
The same measure, in the same setting: then `CCc1ccccc1NC(=S)NC1CC2CCC(C1)N2Cc1ccc(F)cc1` (configuration not stated), with -9.8% (inactive); and `CCOc1ccc(N2C(=O)CN(C)C2=S)cc1`, with -2% (inactive); and `c1coc(C2=Nc3cccc4cccc(c34)N2)c1`, with 54.2% (active).
Still for that read-out and setting: under `CCOc1ccc(C(CCc2ccccc2)NC(=O)c2ccccc2F)cc1OCC` (configuration not stated) stands 5.7% (inactive).
For the molecule `N#CC1=C2SCN(c3ccccc3)CN2C(=O)CC1c1cccs1` (configuration not stated), the inhibition was 74% (inactive). In addition, the inhibition under setting [1] turned out to be 42.2%.
In the case of `COc1ccc(C2Nc3cccc4cccc(c34)N2)cc1Br`, the inhibition is 25.7% (inactive).
For the molecule `O=C1c2ccccc2C(=O)N1C/C=C/CN1C(=O)c2ccccc2C1=O`, the inhibition was 0% (inactive).
Same read-out and setting: then `Cc1cc(N2CCC(C(=O)NC3CCCCC3)CC2)nc(-c2ccccc2)n1`, with -4% (inactive); and `CC(C)(C)NC(=O)CN(C(=O)C1(C)CC(=O)N=C2C=CC=CN21)C1CCCC1` (configuration not stated), with 9.2% (inactive); and `CCN1CCN(CCCNC(=O)Cn2nc(C)n3nc(-c4ccccc4)cc3c2=O)CC1`, with 12.1% (inactive).
Same read-out and setting: then `O=C(c1ccco1)C(O)c1ccco1` (configuration not stated), with 16.7% (inactive); and `CCOC(=O)c1c(-n2cnnn2)sc(C)c1C`, with -6.3% (inactive); and `COc1ccc(N2CSC3=C(C#N)C(c4cc(OC)ccc4OC)CC(=O)N3C2)c(OC)c1` (configuration not stated), with 69.2% (active).
On to `COc1ccccc1CNc1cc(CSc2ccc(Cl)cc2)nc(C)n1`, for which the inhibition was -1.5% (inactive).
As for `O=c1cc(/N=C/c2coc3cc(Br)ccc3c2=O)[nH]c(=S)[nH]1`, the inhibition was 14.4% (inactive).
Same read-out and setting: then `Cc1cc(=O)[nH]c(Nc2cccc(C(F)(F)F)c2)n1`, with -2.3% (inactive).
Still for that read-out and setting: then `COc1ccccc1NC(=O)C1=C(C)NC(=O)NC1c1ccccc1[N+](=O)[O-]` (configuration not stated), with 55.2% (active); and `COc1ccc(N2C(=O)N(Cc3ccccc3F)c3ccccc3S2(=O)=O)cc1`, with -1.5% (inactive); and `O=C(COc1ccccc1[N+](=O)[O-])N/N=C/C=C/c1ccco1`, with 4.5% (inactive).
Same read-out and setting: under `CCOC(=O)c1c(NC(=O)CN2CCN(C(=O)c3ccco3)CC2)sc(C(N)=O)c1C` stands 0% (inactive); under `N#Cc1c(N)n(Cc2ccccc2)c(=O)c2cc([N+](=O)[O-])ccc12`, 2% (inactive).
With `Cc1ccc2[nH]c(=O)c(C(c3nnnn3CC3CCCO3)N3CCCc4ccccc43)cc2c1` (configuration not stated), the inhibition is 94.9% (inactive). Under setting [1], the inhibition was found to be 12.5%.
Take `O=c1cc2oc3cc(O)c(O)cc3c(-c3ccccc3[N+](=O)[O-])c-2cc1O`: the inhibition is 15.9% (inactive).
Same read-out and setting: under `CC1CCN(C(=O)c2ccc3c(c2NCCO)C(=O)c2ccccc2C3=O)CC1` stands -7.6% (inactive); under `N#C/C(=C/c1ccc(N2CCOCC2)o1)c1ccc(Cl)cc1`, 51.9% (active); under `CC(=O)Nc1ccc2c(c1)nc1n2CCN(C2CCCCC2)C1`, 30.1% (inactive).
With `O=C(CCCSc1ccccc1)Nc1nc(-c2ccco2)c(-c2ccco2)s1`, the inhibition is 71.8% (inactive). For the same molecule, under setting [1], the inhibition is -7.2%.
`N=C1S/C(=C\c2ccco2)C(=O)N1c1nccs1`: the inhibition is 50% (active).
Same read-out and setting: then `Cc1ccccc1OCC(=O)N/N=C/c1ccc([N+](=O)[O-])o1`, with 6.4% (inactive).
In the case of `COc1ccc2c(c1)CCc1cc(C(=O)N3CCN(c4ccc(N5CCOCC5)nn4)CC3)sc1-2`, the inhibition is 13.6% (inactive).
Still for that read-out and setting: then `CCOC(=O)C1CCN(C(=O)Nc2ccc3nccnc3c2)CC1`, with 24.5% (inactive).
Still for that read-out and setting: under `Cc1ccnc(NS(=O)(=O)c2ccc(NC(=O)C3CCCO3)cc2)n1` (configuration not stated) stands -3% (inactive).
Still for that read-out and setting: under `Cc1onc(-c2ccccc2)c1C(=O)OCC(=O)NCc1ccc(F)cc1` stands -0.7% (inactive).
Consider `CC1=C(C(=O)O)N2C(=O)[C@@H](NC(=O)[C@H](N)c3ccccc3)[C@H]2SC1`, for which the inhibition was -20.5% (inactive).
The same measure, in the same setting: then `NS(=O)(=O)c1ccc(NCc2c(F)cccc2Cl)cc1`, with -1.1% (inactive); and `COc1ccc(CCNC(=O)C2CC(c3cc(C(F)(F)F)cc(C(F)(F)F)c3)=NO2)cc1` (configuration not stated), with 0.2% (inactive); and `O=C(Nc1ccccc1Cl)c1ccccc1`, with 23.6% (inactive).
The same measure, in the same setting: under `OCCN(CCO)c1ncnc2c1sc1nc(N3CCOCC3)c3c(c12)CCCC3` stands 16.9% (inactive); under `O=C(Nc1ccc2c(c1)nc1n2CCN(C2CCCCC2)C1)c1ccco1`, 57.2% (active); under `Cc1cccc(/C=N/NC(=O)NC2CCCCC2)c1`, -3.7% (inactive).
Still for that read-out and setting: under `CN1CCN(S(=O)(=O)c2ccc(Cl)cc2)CC1` stands 5.7% (inactive); under `FC(F)(F)c1ccccc1Nc1nccs1`, -8.5% (inactive); under `COCCn1c(SCc2cccnc2)nnc1-c1c[nH]c2ccccc12`, -0.4% (inactive).
Regarding `O=S(=O)(Nc1cc(Sc2cccc3cccnc23)c(O)c2ccccc12)c1ccccc1`, the inhibition was 69.2% (active).
The same measure, in the same setting: under `Cc1ccc(-c2c(C(=O)Nc3ccccc3C)c(C)[nH]c(=S)c2C#N)o1` stands 33.2% (inactive).
On the same count and under the same terms, then `CCOC(=O)/C=c1\s/c(=C\c2c(OCC)ccc3ccccc23)c(=O)n1CC(=O)NCC1CCCO1` (configuration not stated), with 10.3% (inactive); and `Cc1cc(C)cc(NC(=O)CCC(=O)N2CCSc3ccccc32)c1`, with -4.1% (inactive); and `Brc1ccc(C2=Nc3cccc4cccc(c34)N2)o1`, with -20.5% (inactive).
The same measure, in the same setting: under `CC(=O)Nc1cc2c3c(c1)CCN3C(=O)CC2` stands 0.4% (inactive).
For the molecule `O=C(N/N=C/c1ccco1)c1cc(-c2ccc3ccccc3c2)n[nH]1`, the inhibition was 5.5% (inactive).
On the same count and under the same terms, under `O=C1C2C3C=CC(C3)C2C(=O)N1c1ccc(-c2nc3ccccc3o2)cc1` (configuration not stated) stands 15.5% (inactive); under `Cc1ccc(C(=O)O)cc1-c1ccc(/C=C2\SC(=O)N(CC(=O)Nc3ccccc3)C2=O)o1`, 24% (inactive); under `Cc1ccc(N=C2NC(=O)/C(=C/C=C/c3ccco3)S2)cc1C`, 76% (active).
Same read-out and setting: then `O=[N+]([O-])c1ccc(N/N=C/c2sc(N3CCOCC3)nc2-c2ccccc2)c(S(=O)(=O)Nc2ccccc2Cl)c1`, with 30.5% (inactive); and `CN1CCN(c2ccccc2NC(=O)c2ccc3c(c2)OCCO3)CC1`, with 8.9% (inactive); and `CCc1nnc(NS(=O)(=O)c2ccc(NCc3cc(Br)ccc3O)cc2)s1`, with -6.2% (inactive).
In the case of `CCc1ccc2[nH]c(=O)c(C(c3nnnn3CC3CCCO3)N3CCCc4ccccc43)cc2c1` (configuration not stated), the inhibition was 73% (inactive). For the same molecule, under setting [1], the inhibition is 15.4%.
With `CCc1nnc(N/N=C/c2c(C)[nH]c3ccccc23)n1N`, the inhibition was 55.5% (active).
Consider `N/C(=N\C(=S)Nc1ccccc1)c1ccccc1`, for which the inhibition is 5.2% (inactive).
For the molecule `O=C(OC1CCCCC1)c1ccc2c(c1)C1C=CCC1C(C(=O)O)N2` (configuration not stated), the inhibition was 74.8% (active).
Turning to `O=C1NC(=Nc2ccc(Cl)cc2)/C(=C/c2ccco2)S1`, the inhibition is 55.3% (active).
As to `Cc1cc(C(=O)COc2cccnc2[N+](=O)[O-])c(C)n1Cc1ccco1`, the inhibition was 78.9% (active).
As for `N=C1S/C(=C\c2ccc(-c3cccc(Cl)c3)o2)C(=O)N1c1nccs1`, the inhibition is 35.6% (inactive).
The same measure, in the same setting: under `O=C(CNC(=O)c1ccc(Cl)cc1)N/N=C/C=C/c1ccccc1` stands 2.8% (inactive); under `N#C/C(C(N)=O)=c1/ccc2c(c1)N1C3=C(CCCC3)CC3CCCCC31N=2` (configuration not stated), -26.9% (inactive).
Same read-out and setting: under `COc1ccc(CNC(=O)C(C)OC(=O)c2cccn2C)cc1` (configuration not stated) stands -0.9% (inactive); under `O=C(NCc1ccc(F)cc1)C1CCCN1C(=O)Nc1cccc(F)c1` (configuration not stated), 8.7% (inactive); under `CNc1ccc(Br)cc(C(=O)/C=C/c2cccc(Cl)c2Cl)c1=O`, 41.9% (inactive).
Still for that read-out and setting: under `Cc1ccc(N=C2CSC(=O)N2)cc1` stands -2.7% (inactive); under `COc1ccc2c(Cl)c(C(=O)NN)sc2c1`, 8.1% (inactive).
For the molecule `O=C(Nc1ccc2nc(-c3ccco3)c(-c3ccco3)nc2c1)N1CCCCCC1`, the inhibition was 71.2% (active).
Same read-out and setting: then `Cc1[nH]n(C(N)=S)c(=O)c1N=Nc1cccc([N+](=O)[O-])c1C`, with 14.9% (inactive); and `COc1ccc(-c2cc3c(=O)n(CC(=O)Nc4cccc(Cl)c4)ncn3n2)cc1`, with 39.6% (inactive).
Consider `CC(C)(C)c1ccc(OCc2ccc(C(=O)N/N=C/c3ccc(O)c(O)c3)cc2)cc1`, for which the inhibition is 57.4% (active).
